High-throughput results (PubChem BioAssay)
Hits are enriched below; roughly 3.1% of the tested compounds scored in any of these assays.
esBAF inh – blocks esBAF chromatin remodeling in mouse ES cells | Bmi1-luciferase knock-in reporter, 24 h; 100% = twice the neutral-well signal | reporter increase, % at 12.5 µM | AID 602393 | 350,000 compounds, 2% hits; in the data active = activation above about 40%; inconclusive = no clear call, values can overlap the other calls;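 also: 0% = median of the plate's neutral control wells and 100% = double that signal; a rise in the Bmi1 reporter signal indicates esBAF inhibition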
Wnt act – activators of Wnt/beta-catenin signaling; AID 743398; activation, % at 9.35 µM; Wnt/beta-catenin reporter cell assay, activator, plate reader; 300,000 compounds, 1.2% hits; in the data active = activation above about 30%, passing the limit was not always enough; inconclusive = no clear call, values can overlap the other calls;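 also: 0% = neutral control wells and 100% = positive control wells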
C2C12 statin – suppressors of simvastatin-induced myotoxicity in C2C12 myotubes. ATP luminescence, 48 h; scaled: DMSO 0, geranylgeraniol control 100. rescue of ATP level, % at 7.49 µM. 330,000 compounds, 0.78% hits. AID 602340;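 active = mean ATP rescue above about 67%, or every replicate alone reaching that limit, limit read from the data, passing the limit was not always enough; inconclusive = no clear call, values can overlap the other calls; inactive = mean under the limit and some replicate under it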;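 also: myotubes were challenged with 10 µM simvastatin during compound exposure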
Rtt109 Vps75 – inhibitors of Candida albicans Rtt109/Vps75 histone acetyltransferase | Q5AAJ8 | purified Rtt109/Vps75, ThioGlo CoA-SH fluorescence, 4 h | inhibition, % at 34.9 µM | 330,000 compounds, 0.16% hits | AID 540336;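 active = inhibition of at least 50% in every replicate; inconclusive = best replicate reaches 50% inhibition but some replicates fall short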
Target sequence (Q5AAJ8 whole entry, looked up): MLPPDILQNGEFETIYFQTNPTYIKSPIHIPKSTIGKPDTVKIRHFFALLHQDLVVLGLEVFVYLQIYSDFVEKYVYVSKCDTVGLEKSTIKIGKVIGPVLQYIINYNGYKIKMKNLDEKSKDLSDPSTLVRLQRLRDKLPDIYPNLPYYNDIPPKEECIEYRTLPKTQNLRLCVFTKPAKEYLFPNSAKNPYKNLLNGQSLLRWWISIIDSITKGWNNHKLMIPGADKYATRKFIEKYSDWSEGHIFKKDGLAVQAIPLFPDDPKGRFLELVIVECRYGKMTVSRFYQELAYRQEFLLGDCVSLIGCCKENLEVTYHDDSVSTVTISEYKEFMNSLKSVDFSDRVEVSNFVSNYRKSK
MITF TRPM1 HTS – activators of MITF-driven TRPM1 promoter activity in SK-MEL-5 cells. SK-MEL-5 TRPM1-promoter luciferase, 24 h; % of positive control, neutral wells = 0. activation, % at 12.5 µM. 300,000 compounds, 0.75% hits. AID 588334;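 active = mean activation of at least 80% with every replicate also reaching 80%; inconclusive = mean reaches 80% but some replicate falls short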;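 also: 0% = neutral control wells and 100% = parthenolide positive control wells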
* marks the source's active call; other numbers are inactive results; i = inactive; ? = inconclusive; . = no result shown; + = active, no number.

SMILES	esBAF inh	Wnt act	C2C12 statin	Rtt109 Vps75	MITF TRPM1 HTS
COC(=O)c1cc(-c2ccc(Br)cc2)on1	-3	15	4	-4	.
CC(C)(CO)N=Cc1c(O)[nH]c2ccccc12	0	.	5	6	-22
O=C(Nc1cccc(F)c1)N1C[C@H]2[C@@H](c3ccccc31)[C@H](CO)N2C(=O)Cc1ccccc1	0	.	9	.	.
CO[C@H]1CN(C)C(=O)c2cc(NC(C)=O)ccc2OC[C@@H](C)N(Cc2cccnc2)C[C@H]1C	-1	.	-14	.	.
CCCC(=O)Nc1nc(-c2ccc(OC)cc2)cs1	68*	.	-9	-3	48
CCNC(=O)c1sc2cc(C)ccc2c1Cl	24*	10	.	0	73
CC(/C=C/c1ccccc1)=N\NC(N)=S	50*	28	-83	2	.
CN(C)CCCNC(=O)[C@H]1[C@H](CO)[C@H]2Cn3c(ccc(-c4cccc(F)c4)c3=O)[C@H]2N1C	0	.	-3	.	.
CO[C@@H]1CN(C)C(=O)c2ccc(NC(C)=O)cc2OC[C@H](C)N(C(=O)Cc2ccccn2)C[C@H]1C	-2	.	-15	.	.
CN(C)C(=O)[C@H]1[C@H](CO)[C@H]2Cn3c(ccc(-c4cncnc4)c3=O)[C@H]2N1Cc1ccccc1F	-5	.	10	.	.
O=C1CSC(c2cccnc2)N1Cc1ccc(Cl)cc1 (configuration not stated)	0	35*	-2	2	10
COc1ccccc1CNC(=O)COC(=O)Cn1cnc2c1c(=O)n(C)c(=O)n2C	-2	-1	3	.	.
COc1ccc(C(=O)N/N=C/c2ccc3cccc(OCc4ccccc4)c3n2)cc1	64*	19	2	5	24
O=C(Nc1sc2c(c1C(=O)O)CCCC2)c1ccc(F)cc1	68*	10	-2	7	.
C[C@@H]1CCCCO[C@@H](CN(C)C)[C@H](C)CN([C@H](C)CO)C(=O)c2cc(NC(=O)CCC(F)(F)F)ccc2O1	-2	.	20	.	.
CCNc1nc(NC(C)(C)C)nc(N(CC)n2cnnc2)n1	3	-1	-3	5	8
CCN(CC)C(=O)CSc1nc(N)c(C#N)c(-c2cccs2)c1C#N	-2	7	0	-1	-7
COc1ccc(NC(=O)Nc2ccc3c(c2)C(=O)N([C@H](C)CO)C[C@H](C)[C@H](CN(C)S(=O)(=O)c2cccs2)OCCCC[C@H](C)O3)cc1	-2	.	.	.	.
CCOc1ccc(C(=O)Nc2ccc3[nH]ncc3c2)cc1	-37	55*	2	5	55
CCC(=O)Nc1ccc2c(c1)ncn2-c1ccc(C)cc1	49*	-4	-16	4	80
CCCNC(=O)OCCC12CC3CC(CC(C3)C1)C2	56*	?	-1	-5	59
Cc1ccc(NC(=S)NNC(=S)Nc2cccc(C(F)(F)F)c2)cc1	.	40*	.	8	.
CC[N+](C)(CC)CCC/C(=N/O)C(O)(c1ccccc1)c1ccccc1	.	33*	.	.	.
C[C@H]1CN([C@@H](C)CO)C(=O)c2cc(NC(=O)Cc3ccccc3)ccc2O[C@H]1CN(C)C(=O)Nc1ccc2c(c1)OCO2	71*	.	-2	.	.
O=C1c2ccccc2C(=O)N1OCCOCCOCCON1C(=O)c2ccccc2C1=O	-9	45*	1	5	-10
SMILES	esBAF inh	Wnt act	C2C12 statin	Rtt109 Vps75	MITF TRPM1 HTS
CN1CCC(=NNC(=O)CN(c2ccc(Oc3ccccc3)cc2)S(C)(=O)=O)CC1	2	-4	110*	-3	24
CNc1cncc(-c2cnn(CC(C)C)c2)n1	43*	8	4	.	.
COc1ccc(N=Nc2cc(OC)c(N)cc2OC)cc1	51*	2	2	2	-4
c1csc(-c2csc(-c3cccs3)n2)c1	53*	26	.	-6	.
C[C@H]1CN([C@@H](C)CO)C(=O)Cc2cc(NC(=O)Cc3ccccc3)ccc2O[C@@H]1CN(C)C(=O)Nc1ccc(F)cc1	-1	.	1	.	.
O=C(C[C@H]1CC[C@@H]2[C@H](COC[C@@H](O)CN2Cc2ccc(F)cc2)O1)N1CCc2ccccc2C1	6	.	0	.	.
O=C(C[C@@H]1CC[C@@H]2[C@H](COC[C@H](O)CN2Cc2cc(F)cc(F)c2)O1)NC1CCC1	1	.	10	.	.
CC(NCC(O)COC1CCC(C(C)(C)C)CC1)c1ccccc1 (configuration not stated)	-13	-4	-5	60*	13
Cc1csc(NC(=O)Cc2c(F)cccc2Cl)n1	62*	22	0	-2	.
CCOC(=O)c1ccc(NC(=O)c2cnccn2)cc1	-11	28	-2	-1	119*
COC(=O)CNC(=O)Cn1nc(C)c([N+](=O)[O-])c1C	.	38*	.	4	-11
Cc1ccc(S(=O)(=O)Nc2ccc3c(c2)CC(=O)N([C@@H](C)CO)C[C@H](C)[C@@H](CN(C)S(=O)(=O)c2cccs2)O3)cc1	4	.	77*	.	.
CC(=O)Nc1cccc(-c2nc3ccc(NC(C)=O)cc3s2)c1	54*	?	-2	9	90*
CC(=O)c1c(C)[nH]c(C(=O)CSc2ccc(F)cc2)c1C	.	?	.	-12	68
COc1ccc(S(=O)(=O)N(C)C[C@@H]2OCCCC[C@@H](C)Oc3ccc(NC(=O)CCC(F)(F)F)cc3C(=O)N([C@@H](C)CO)C[C@@H]2C)cc1	5	.	.	.	.
Cc1cccc(NC(=O)Cc2noc3ccccc23)c1	60*	.	5	-2	.
O=C(CCc1ccccc1)Nc1cccc(NC(=O)CCc2ccccc2)c1	6	-2	6	12	-1
CCCC(=O)Nc1ccc2c(c1)C(=O)N(C)C[C@@H](OC)[C@@H](C)CN(C(=O)CC)[C@@H](C)CO2	1	.	-1	.	.
C[C@H](CO)N1C[C@H](C)[C@H](CN(C)C(=O)Nc2cc(F)ccc2F)Oc2cc(/C=C/c3ccccc3)ccc2S1(=O)=O	-2	.	-83	.	.
Cc1ccc2nc(N(CCCN(C)C)C(=O)c3sc4ccccc4c3Cl)sc2c1	.	.	.	55*	-36
COc1cccc(S(=O)(=O)NCc2ccc(C(=O)Nc3ccc(C)cc3)cc2)c1	8	.	95*	-2	-1
Fc1cccc(Cl)c1Cn1nnc(-c2ccc(N3CCOCC3)cc2)n1	-1	-1	99*	-5	-1
COc1ccc(NC(=O)Nc2ccc(F)cc2F)c(C)c1	.	.	.	5	33
C[C@H]1CN([C@@H](C)CO)C(=O)Cc2cc(NC(=O)CCCN(C)C)ccc2O[C@@H]1CN(C)C(=O)NC1CCCCC1	2	.	2	.	.
Cc1nnc(Sc2cc(NCCCO)c([N+](=O)[O-])c3nonc23)s1	.	-6	.	+	-73
CCCNC(=O)N1C[C@H]2[C@@H](c3ccccc31)[C@@H](CO)N2CC1CCCCC1	-5	.	-31	.	.
Cc1ccc(NC(=O)COc2ccc3c(c2)OCO3)c(Cl)c1	48*	41*	-1	.	98*
C[C@H]1CN([C@@H](C)CO)C(=O)CCCn2nncc2CO[C@H]1CN(C)Cc1ccc(Cl)c(Cl)c1	12	.	15	.	.
C[C@@H]1CN([C@H](C)CO)C(=O)c2cc(NC(=O)CCC(F)(F)F)ccc2O[C@H]1CN(C)C	-4	.	-4	.	.
Cc1ccc2nc(C(O)C(O)c3nc4ccc(C)cc4[nH]3)[nH]c2c1 (configuration not stated)	43*	27	-10	15	.
